# From PubChem BioAssay
# Target: Torsin-1A-interacting protein 1 (Homo sapiens) (UniProt Q5JTV8)
# Test: compound microarray binding of lysate hLAP1 – cell lysate, small-molecule microarray, COS7 lysate, 635/667 nm fluorescence, primary screen (AID 1116)
# Settings: 635 nm fluorescence, higher = more signal
# Sequence of Torsin-1A-interacting protein 1 (Homo sapiens) (Q5JTV8 whole entry, looked up): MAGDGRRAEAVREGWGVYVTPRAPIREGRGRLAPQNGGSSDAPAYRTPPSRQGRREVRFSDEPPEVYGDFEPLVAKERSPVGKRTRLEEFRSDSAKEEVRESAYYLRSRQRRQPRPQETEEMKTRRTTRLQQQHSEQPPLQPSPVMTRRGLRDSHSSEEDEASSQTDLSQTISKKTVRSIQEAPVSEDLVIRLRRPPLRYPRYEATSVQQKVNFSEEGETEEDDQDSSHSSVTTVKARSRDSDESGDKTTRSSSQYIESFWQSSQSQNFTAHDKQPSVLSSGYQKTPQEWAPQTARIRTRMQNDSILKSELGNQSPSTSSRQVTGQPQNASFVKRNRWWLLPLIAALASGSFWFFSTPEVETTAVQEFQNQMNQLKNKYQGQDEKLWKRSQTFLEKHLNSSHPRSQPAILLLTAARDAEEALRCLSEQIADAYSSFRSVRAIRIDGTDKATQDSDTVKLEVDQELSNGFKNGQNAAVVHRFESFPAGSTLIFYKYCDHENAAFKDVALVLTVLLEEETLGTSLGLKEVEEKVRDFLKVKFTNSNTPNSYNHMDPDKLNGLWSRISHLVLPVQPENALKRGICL
row,SMILES,composite z-score
1,N#Cc1ccc(NN2C(C(O)c3ccc(Br)cc3)C=CC3C(=O)N(c4ccccc4)C(=O)C32)cc1 (stereo unspecified),1.14
2,Oc1ccc2cc[n+](Cc3cc4c(cc3Br)OCO4)cc2c1,-0.346
3,Cc1cc(C)c(C(O)C2C=CC3C(=O)N(c4ccccc4)C(=O)C3N2Nc2ccccc2F)c(C)c1 (stereo unspecified),0.563
4,COCCOC(=O)N1C(=O)[C@@]2(c3cc(C#CC4=CCCCC4)ccc31)[C@H](C(=O)Nc1nc3ccccc3s1)[C@H]1C(=O)O[C@H](c3ccccc3)[C@H](c3ccccc3)N1[C@@H]2c1ccc(O)cc1,0.666
5,COc1ccc([Si](C)(C)[C@H]2[C@H](CC(=O)N(CCO)Cc3ccccc3)O[C@@]3(C(=O)N(C)c4c(Br)cc(C)cc43)[C@@H]2C)cc1,0.491
6,O=C(c1ccccc1)N1C(=O)[C@]2(Cc3ccccc31)N=C(c1ccc(OCCCO)cc1)O[C@@H]2c1ccccc1,0.688
7,COc1ccc(CCNC(=O)[C@@]2(c3ccc([N+](=O)[O-])cc3)CC(=O)N(C3CCCCC3)[C@@H]2c2ccc(CO)cc2)cc1,0.774
8,O=C(NCCN1CCOCC1)[C@@H]1c2ccccc2C(=O)N(Cc2ccccc2Cl)[C@H]1c1ccc(CO)cc1,-0.815
9,CS(=O)(=O)CCOC(=O)C1=CC(c2ccc(CO)cc2)=CC(C2CC2)N(Cc2sc3ccccc3c2Cl)C=C1C(=O)OCCS(C)(=O)=O (stereo unspecified),0.702
10,CC1=C2[C@@H](CCc3ccccc3)OB(O)C[C@@H]2[C@@H]2C(=O)N(C)C(=O)[C@@H]2C1,0.284
11,CN1C2C=C(CCCO)C(C3C(=O)N(C(N)=O)C(=O)C32)C1C1CC1 (stereo unspecified),0.474
